Assay results as given in PubChem BioAssay AID624297 (National Center for Advancing Translational Sciences (NCATS), 2012).
Out of some 340,000 compounds screened, about 6,200 (1.8%) were called active. About 10% were inconclusive and are not listed. The call rests on the fitted dose curve; in most records, active means well fitted activation curve with a large enough effect; inconclusive means small, poorly fitted or top-dose-only effect; inactive means no such curve, though single readings can be large or run the other way. The entries come from a sample that favours actives as a whole.

assay: A quantitative high throughput screen for small molecules that induce DNA re-replication in SW480 colon adenocarcinoma cells.; further: nearly all actives have a fitted effect of over 55% in size; details: Hoechst DNA content imaging, 48 h; series mostly up to 46.1 µM
In short: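 SW480 cells exposed to compounds for 48 hr at 37 C, 5% CO2, then Hoechst-stained 40 min. Nuclear DNA content imaged by fluorescence scanning (405 nm excitation, 500-530 nm emission); re-replication scored as increased high-intensity nuclei.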
Potency means the concentration at half of the fitted maximal effect.

Potency, active:
CCOC(=O)C1=C(CN2CCc3ccccc32)NC(=O)NC1c1ccc(Cl)cc1 (stereo unspecified) 7.31 µM
COc1ccc(-c2nc3cnccn3c2NC2CCCCC2)cc1-c1cccc(Cl)c1 5.17 µM
COc1ccc(-c2onc(C)c2-c2ccc3c(c2)OCCO3)c(O)c1 14.6 µM
O=C(NNC(=O)c1ccccc1O)c1ccccc1O 1.64 µM
COc1cc(C(=O)NC2CCN(Cc3ccccc3)CC2)cc(Cl)c1OC(C)C 18.4 µM
O=[N+]([O-])c1cc(Br)c(O)c(/C=N/Nc2nc3ccccc3s2)c1 3.26 µM
CC[C@]1(c2ccccc2OC)C(=O)N(C(=O)OC)N1C(=O)OC 23.1 µM
COc1ccc(CNc2nc(NCc3ccc(OC)cc3)c3ncn(C4CCCC4)c3n2)cc1 4.61 µM
CCCCN(Cc1ccccc1)C(=O)C1CCN(Cc2sccc2C)CC1 14.6 µM
N#C/C(=C(/O)COC(=O)COc1ccc(Cl)cc1)c1nc2ccccc2[nH]1 29.1 µM
COc1ccc(C(=O)NCC(=O)N/N=C/c2ccc([N+](=O)[O-])o2)cc1OC 11.6 µM
CC(C)Cn1c(N)c(C(=O)NCc2cccs2)c2nc3ccccc3nc21 5.17 µM
COc1ccc(Nc2cc(=O)oc3ccccc23)cc1 5.17 µM

Potency, inactive:
COc1ccc(NC(=O)Nc2ccc3c(c2)C(=O)N([C@H](C)CO)C[C@H](C)[C@@H](CN(C)C(=O)Nc2ccc4c(c2)OCO4)O3)cc1
COCc1cc(C)nc2sc(C(=O)NC3CCCCC3)c(N)c12
C=CC[C@H](CC(=O)NCCO)C(=O)N[C@@H](COC(=O)[C@@H](CC=C)Cc1ccc(F)cc1)Cc1c[nH]c2ccccc12
COc1ccc(COC(=O)NC(C(=O)O)c2ccccc2)cc1 (stereo unspecified)
Nc1cc(=O)n(Cc2ccccc2)c(=O)n1Cc1ccccc1
FC(F)(F)c1ccc(-c2cccc3c2C2CC3CCN2Cc2ccccc2)cc1 (stereo unspecified)
CCOC(=O)C1(CCOc2ccccc2)CCN(Cc2cc(OC)c(O)cc2Cl)CC1
CCCn1c(=NC(C)=O)c(C(=O)OCC)cc2c(=O)n3ccccc3nc21
COc1cc(S(=O)(=O)N2CCN(C(=O)C3CC3)CC2)ccc1NC(C)=O
CSc1ncccc1C(=O)NCC(c1ccco1)N1CCCCC1 (stereo unspecified)
CC1Cc2ccccc2N1S(=O)(=O)c1cccc(C(=O)OCC(=O)N2CCOCC2)c1 (stereo unspecified)
CCC(=O)NC(=S)Nc1ccc(NC(=O)c2ccco2)c(Cl)c1
Cc1nn(Cc2ccc(C(=O)N3N=C(C(F)F)CC3(O)C(F)F)cc2)c(C)c1[N+](=O)[O-] (stereo unspecified)
Cc1ccc(C(=O)Nc2ccccc2-c2ccccc2)cc1S(=O)(=O)Nc1ccccc1
Cn1c(NC(=O)c2ccccc2)nc2ccccc21
CCc1nnc(NC(=O)c2sc3nc(C)cc(COC)c3c2N)s1
CCOc1ccc(CCNC(=O)COC(=O)C2CCN(S(=O)(=O)c3ccccc3)CC2)cc1OCC
CN(C)S(=O)(=O)c1cccc(NC(=S)NCc2ccc3c(c2)OCO3)c1
c1ccc2sc(NN=C3CCCC3)nc2c1
Cc1ccc(C(=O)O)c(NC=O)c1OCc1ccccc1
Cc1cc(C#N)c(SCC(N)=O)nc1-c1ccc(F)cc1
COc1cc2cc(C(=O)N/N=C/c3cccc(OC)c3OC)[nH]c2cc1OC
Cc1cccc(C)c1NC(=O)CN(C)C(=O)CCC(=O)c1ccccc1
NS(=O)(=O)c1ccc(CCNc2nc(C(F)(F)F)nc3ccccc23)cc1
COc1ccc(/C=C2\SC(=S)N(CCC(=O)Nc3ccccn3)C2=O)cc1OC
COc1cc(C(=O)CCc2ccc3c(c2)OCO3)cc(OC)c1OC
OCCNc1nc(Nc2ccc(Cl)c(Cl)c2)nc2ccccc12
COCCCN1C(=O)C(=O)/C(=C(/O)c2ccc3c(c2)CC(C)O3)C1c1cccnc1 (stereo unspecified)
CC(=O)c1cc(CN2CCC(C(=O)Nc3cccc(-c4cscn4)c3)CC2)cs1
Cc1ccccc1-c1nc(C#N)c(NCc2ccco2)o1
CCN(CC)CCCNC(=O)c1cc2c(=O)[nH]c3ccc(C)cc3c2s1
COc1ccc(CC(=O)NC(C)c2ccc(Cl)c(Cl)c2)cc1S(=O)(=O)N1CCOCC1 (stereo unspecified)
CN(C(=O)c1cccc(NC(=O)Cc2ccc([N+](=O)[O-])cc2)c1)C1CCC1
CCC(CO)Oc1cc(NC(=O)c2cccc(F)c2)c2ncn(C(C)C)c2c1 (stereo unspecified)
O=[N+]([O-])c1ccccc1NCc1ccc(Cl)cc1
CN(CCc1ccccc1)C(=O)c1cccc(NC(=O)Cc2cccc(NC(=O)C3CCCN(C(=O)C4CCC4)C3)c2)c1 (stereo unspecified)
COc1cccc(NC(=O)C2c3cc(OC)c(OC)cc3C(=O)N(C)C2c2cccnc2)c1 (stereo unspecified)
Cc1ccn(CCC(=O)N2c3ccccc3CC2C)n1 (stereo unspecified)
COc1ccc(C(=O)CC(=O)C(=O)Nc2cc([N+](=O)[O-])ccc2OC)cc1
NC(=O)C1(Nc2ccccc2Cl)CCCC1
COc1ccc(C2NCCCC2c2ccccc2)cc1 (stereo unspecified)
Cc1[nH]n(-c2ccc([N+](=O)[O-])cc2)c(=O)c1C=NCCN1CCN(C(=O)c2ccccc2F)CC1
CCCC(=O)C1CCN(Cc2ccccc2)CC1
CCN(C(=O)COC(=O)c1ccccc1O)c1cccc2ccccc12
Cc1ccnc(NC(=O)c2ccco2)n1
O=C(NN1C(=O)C2C(C1=O)C1C=CC2C12CC2)c1ccccc1Cl (stereo unspecified)
COc1ccc(NS(=O)(=O)c2cc(NC(=O)c3ccc(S(=O)(=O)N(C)C)cc3)ccc2N2CCOCC2)cc1
NC(=S)NN=C1CCCC(C(F)(F)F)C1 (stereo unspecified)
O=C1CC[C@@H]2CC3(C[C@@H]4CCN1[C@H]24)Nc1cc([N+](=O)[O-])ccc1NC3=NC1CCCCC1 (stereo partly specified)
Cc1ccc(Br)c(NS(=O)(=O)c2cccc(C(=O)N3CCNC(=O)C3)c2)c1
COc1ccc2c(C(=O)c3ccc(C)cc3)n(CCC(N)=O)[n+]([O-])c2c1
CCOc1ccc(S(=O)(=O)NCCSc2ccccc2)cc1
Oc1ccc(Br)cc1C=Nc1ccc2[nH]ncc2c1
